Consider 36 compounds from PubChem BioAssay (EPA / NIEHS).

“And” between values parts separate entries of the source, which are not always exact repeats. Identical values can stand only once. Results filed as inconclusive are left out. The source made the active and inactive calls. The calls were made as follows: active = hit-call score of the fitted dose curve at least 0.9, where 1 is the maximum; inconclusive = response in the unintended direction; inactive = score below 0.9. *1 amine or outer side, *2 acyl side, *3 side chain or, on linkers, in order; H or OH if unused. Where a SMILES comes first, the peptide text is derived from it. Bridges are numbered along the chain shown (N, C = ends). [ ]: non-standard residue; d: D form. The star is where a group is joined. X3 = NC1=N[C@@H]([C@H](N[*:1])C(=O)[*:2])C[C@H](O)N1; ΔAla(Z-3-ureido) = NC(=O)N/C=C(\N)C(=O)O; β3hOrn = NCCC[C@H](N)CC(=O)*; Dap = NC[C@H](N)C(=O)O

One test concerns the target Cellular tumor antigen p53 (Homo sapiens) (UniProt P04637). Kind of test: TOX21_p53_BLA_p3_ratio: Tox21 HCT-116 p53 Agonism Beta-lactamase Assay, Ratio, Phase 3 (AID 2283596). Summed up:
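HCT116 p53-bla cells (4000/well) given compound in DMSO (217-fold dilution) after 5 h, incubated 16 h at 37C. CCF4-AM substrate 2 h at room temperature; 460/530 nm emission ratio, gain fitted against DMSO.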
Consider `Cn1c(=O)c2c(ncn2CC(O)CO)n(C)c1=O` (stereo not given), for which the outcome was inactive.
Still for that read-out and setting: for `O=C(O)C(=O)Cc1c[nH]c2ccccc12` the value was “inactive”.
The same measure, in the same setting: for `Nc1nc(/C(=C/CC(=O)O)C(=O)N[C@@H]2C(=O)N3C(C(=O)O)=CCS[C@H]23)cs1` the value was “inactive”.
Same read-out and setting: next, `O=C[C@H](O)[C@@H](O)[C@H](O)[C@H](O)CO`: “inactive”.
Turning to `CC(=O)NC(Cc1ccccc1)C(=O)O` (stereo not given), the outcome was inactive.
For the compound `Cc1cnc(C(=O)NCCc2ccc(S(=O)(=O)NC(=O)NC3CCCCC3)cc2)cn1`, the outcome was inactive.
Consider `O=C(NCCN1CCOCC1)c1ccc(Cl)cc1`, for which the outcome was inactive.
Turning to `CC(C)(C)C(=O)CC(=O)C(C)(C)C`, the outcome was inactive.
On to `CCn1cc(C(=O)O)c(=O)c2cc(F)c(N3CCNCC3)cc21`, for which the outcome was inactive.
The same measure, in the same setting: next, `NC(=O)CC[C@@H]1NC(=O)[C@H](Cc2ccccc2)NC(=O)[C@H](Cc2ccc(O)cc2)NC(=O)CCSSC[C@@H](C(=O)N2CCC[C@H]2C(=O)N[C@@H](CCCN=C(N)N)C(=O)NCC(N)=O)NC(=O)[C@H](CC(N)=O)NC1=O`: “inactive”; `OC[C@@H](O)C(O)[C@H](O)CO`: “inactive”.
Turning to `COc1cc([C@@H]2c3cc4c(cc3[C@H](O)[C@H]3COC(=O)[C@H]23)OCO4)cc(OC)c1OC`, the result was inactive.
Consider `NCCCNCCSP(=O)(O)O`, for which the outcome was inactive.
On to `COc1c(N2C[C@@H]3CCCN[C@@H]3C2)c(F)cc2c(=O)c(C(=O)O)cn(C3CC3)c12`, for which the result was inactive.
The same measure, in the same setting: for `CCCc1ccc(C(=O)O)cc1` the value was “inactive”.

Test system in another test: not listed separately
Nature of the test: TOX21_p53_BLA_p4_viability: Viability Assessment in the Tox21 HCT-116 p53 Agonism Beta-lactamase Assay, Phase 4 (AID 2283597).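 Also: hits lower the luminescence signal meaning cytotoxicity.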 The procedure, abridged:
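Compound exposure of HCT116 cells lasts 16 h at 37C, 5% CO2, with DMSO stocks diluted 217-fold. Cellular ATP is then quantified by CellTiter-Glo luminescence after 30 min at room temperature.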
For `NC(=O)c1cc[n+](CC2=C(C(=O)O)N3C(=O)[C@@H](NC(=O)[C@@H](c4ccccc4)S(=O)(=O)[O-])[C@H]3SC2)cc1`, the outcome was inactive.
Still for that read-out and setting: for `CCCCCCCCCCCCCCCCCCCCCC(=O)Nc1ccn([C@@H]2O[C@H](CO)[C@@H](O)[C@@H]2O)c(=O)n1` the value was “inactive”.
The same measure, in the same setting: for `CCN(CC)CCOCCOC(=O)C(CC)(CC)c1ccccc1` the value was “inactive”; for `CC12CC3CC(C)(C1)CC(N)(C3)C2`, “inactive”.
As for `CC(=O)c1ccc2c(c1)N(CCCN(C)C)c1ccccc1S2`, the result was inactive.
As to `O=C(Cl)c1cc(Cl)cc(Cl)c1`, the call was inactive.
Consider `COc1ccccc1N1CCN(CCCNc2cc(=O)n(C)c(=O)n2C)CC1`, for which the outcome was inactive.
Same read-out and setting: for `C=CS(=O)(=O)O` the value was “inactive”.
Same read-out and setting: next, `c1ccc(CCNc2nc(-c3ccccc3)cs2)cc1`: “inactive”.
As to `BrC/C=C/CBr`, the compound was classed as inactive.
Take `Cn1c(=O)c2c(ncn2CC(O)CO)n(C)c1=O` (stereo not given): the compound was classed as inactive.
`Nc1nc(/C(=C/CC(=O)O)C(=O)N[C@@H]2C(=O)N3C(C(=O)O)=CCS[C@H]23)cs1`: the result was inactive.
As to `O=C[C@H](O)[C@@H](O)[C@H](O)[C@H](O)CO`, the outcome was inactive.
On the same count and under the same terms, next, `CC(=O)NC(Cc1ccccc1)C(=O)O` (stereo not given): “inactive”.
On the same count and under the same terms, for `O=[N+]([O-])c1ccc2[nH]ncc2c1` the value was “inactive”.
On to `C[C@@H]1O[C@@H](OC[C@H]2O[C@@H](Oc3c(-c4ccc(O)c(O)c4)oc4cc(O)cc(O)c4c3=O)[C@H](O)[C@@H](O)[C@@H]2O)[C@H](O)[C@H](O)[C@H]1O`, for which the compound was classed as inactive.
In the case of `O=C(CCCN1CCC(O)(c2cccc(C(F)(F)F)c2)CC1)c1ccc(F)cc1`, the compound was classed as inactive.
Same read-out and setting: for `Cc1cnc(C(=O)NCCc2ccc(S(=O)(=O)NC(=O)NC3CCCCC3)cc2)cn1` the value was “inactive”; for `O=C(NCCN1CCOCC1)c1ccc(Cl)cc1`, “inactive”.
Still for that read-out and setting: next, `CC(C)(C)C(=O)CC(=O)C(C)(C)C`: “inactive”; `CCn1cc(C(=O)O)c(=O)c2cc(F)c(N3CCNCC3)cc21`: “inactive”.
Still for that read-out and setting: next, `NCCC[C@H](N)CC(=O)N[C@H]1CNC(=O)[C@H]([C@H]2C[C@H](O)NC(N)=N2)NC(=O)/C(=C/NC(N)=O)NC(=O)[C@H](CO)NC(=O)[C@H](CO)NC1=O` (β3hOrn-[Dap]SS[ΔAla(Z-3-ureido)][X3]; lactam 1-C): “inactive”; `COc1cc([C@@H]2c3cc4c(cc3[C@H](O)[C@H]3COC(=O)[C@H]23)OCO4)cc(OC)c1OC`: “inactive”; `NCCCNCCSP(=O)(O)O`: “inactive”.
Consider `CO/N=C(/C(=O)N[C@@H]1C(=O)N2C(C(=O)OCOC(=O)C(C)(C)C)=C(C)CS[C@H]12)c1csc(N)n1`, for which the result was inactive.

The target in another test is Cellular tumor antigen p53 (Homo sapiens) (UniProt P04637). Kind of test: TOX21_p53_BLA_p5_ratio: Tox21 HCT-116 p53 Agonism Beta-lactamase Assay, Ratio, Phase 5 (AID 2283599). Summed up: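 Beta-lactamase reporter ratio (blue 460 nm over green 530 nm, 405 nm excitation) after 2 h CCF4-AM loading, in HCT-116 cells exposed 16 h at 37 C to compounds pinned at 217-fold dilution. Increases relative to DMSO baseline scored.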
Cellular tumor antigen p53 (Homo sapiens), sequence (P04637 whole entry, looked up): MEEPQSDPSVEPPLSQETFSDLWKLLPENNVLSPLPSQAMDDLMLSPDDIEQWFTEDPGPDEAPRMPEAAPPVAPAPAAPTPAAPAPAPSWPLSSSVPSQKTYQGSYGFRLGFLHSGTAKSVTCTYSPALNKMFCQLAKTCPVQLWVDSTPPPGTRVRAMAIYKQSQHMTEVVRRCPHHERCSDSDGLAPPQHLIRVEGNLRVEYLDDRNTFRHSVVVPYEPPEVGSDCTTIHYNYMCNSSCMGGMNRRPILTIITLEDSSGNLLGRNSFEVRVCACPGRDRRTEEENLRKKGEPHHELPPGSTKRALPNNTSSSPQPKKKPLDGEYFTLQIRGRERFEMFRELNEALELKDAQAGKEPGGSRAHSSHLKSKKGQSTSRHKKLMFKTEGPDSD
Regarding `NC(=O)c1cc[n+](CC2=C(C(=O)O)N3C(=O)[C@@H](NC(=O)[C@@H](c4ccccc4)S(=O)(=O)[O-])[C@H]3SC2)cc1`, the result was inactive.
Take `CC(CO)(CO)CO`: the result was inactive.
Same read-out and setting: next, `CC(C)[C@@H](N)C(=O)O`: “inactive”.
Consider `CCCCCCCCCCCCCCCCCCCCCC(=O)Nc1ccn([C@@H]2O[C@H](CO)[C@@H](O)[C@@H]2O)c(=O)n1`, for which the result was inactive.
On the same count and under the same terms, for `CCN(CC)CCOCCOC(=O)C(CC)(CC)c1ccccc1` the value was “inactive”; for `CC12CC3CC(C)(C1)CC(N)(C3)C2`, “inactive”; for `c1ccc2sc(SSc3nc4ccccc4s3)nc2c1`, “inactive”.
Same read-out and setting: for `CCCCCCCCN` the value was “inactive”; for `CC(=O)c1ccc2c(c1)N(CCCN(C)C)c1ccccc1S2`, “inactive”.
On the same count and under the same terms, for `CN(C)CCN(Cc1cccs1)c1ccccn1` the value was “inactive”; for `O=C(Cl)c1cc(Cl)cc(Cl)c1`, “inactive”; for `C=CS(=O)(=O)O`, “inactive”.
Take `c1ccc(CCNc2nc(-c3ccccc3)cs2)cc1`: the outcome was inactive.
On to `Nc1ccc2cc3ccc(N)cc3nc2c1`, for which the AC50 (in general, the midpoint of the concentration-response curve, whichever way the signal moves) was 2.96 µM (active) and 4.81 µM (active).
As to `BrC/C=C/CBr`, the result was inactive.
Same read-out and setting: next, `Cn1c(=O)c2c(ncn2CC(O)CO)n(C)c1=O` (stereo not given): “inactive”; `O=C(O)C(=O)Cc1c[nH]c2ccccc12`: “inactive”.
Consider `Nc1nc(/C(=C/CC(=O)O)C(=O)N[C@@H]2C(=O)N3C(C(=O)O)=CCS[C@H]23)cs1`, for which the result was inactive.
On the same count and under the same terms, next, `O=[N+]([O-])c1ccc2[nH]ncc2c1`: “inactive”.
On the same count and under the same terms, next, `C[C@@H]1O[C@@H](OC[C@H]2O[C@@H](Oc3c(-c4ccc(O)c(O)c4)oc4cc(O)cc(O)c4c3=O)[C@H](O)[C@@H](O)[C@@H]2O)[C@H](O)[C@H](O)[C@H]1O`: “inactive”; `Cc1cnc(C(=O)NCCc2ccc(S(=O)(=O)NC(=O)NC3CCCCC3)cc2)cn1`: “inactive”.
In the case of `O=C(NCCN1CCOCC1)c1ccc(Cl)cc1`, the result was inactive.
Take `CC(C)(C)C(=O)CC(=O)C(C)(C)C`: the outcome was inactive.
Regarding `CCn1cc(C(=O)O)c(=O)c2cc(F)c(N3CCNCC3)cc21`, the outcome was inactive.
The same measure, in the same setting: next, `NC(=O)CC[C@@H]1NC(=O)[C@H](Cc2ccccc2)NC(=O)[C@H](Cc2ccc(O)cc2)NC(=O)CCSSC[C@@H](C(=O)N2CCC[C@H]2C(=O)N[C@@H](CCCN=C(N)N)C(=O)NCC(N)=O)NC(=O)[C@H](CC(N)=O)NC1=O`: “inactive”.
On the same count and under the same terms, for `OC[C@@H](O)C(O)[C@H](O)CO` the value was “inactive”; for `COc1cc([C@@H]2c3cc4c(cc3[C@H](O)[C@H]3COC(=O)[C@H]23)OCO4)cc(OC)c1OC`, “inactive”; for `NCCCNCCSP(=O)(O)O`, “inactive”.
Same read-out and setting: for `COc1c(N2C[C@@H]3CCCN[C@@H]3C2)c(F)cc2c(=O)c(C(=O)O)cn(C3CC3)c12` the value was “inactive”; for `CCCc1ccc(C(=O)O)cc1`, “inactive”.
